Screens as filed in PubChem.
KCNQ2 enhance = KCNQ2 (rat) channel potentiation | CHO-K1 KCNQ2, FluxOR thallium flux fluorescence; hits give high values | B-score at 10 µM | actives 0.54% (n = 310,000) | AID 2239;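 active = fluorescence ratio B-score at least 3 SD of library B-scores, with initial fluorescence B-score within 3 of them, cut at about 5.3 in these data; same plate scores as AID 2156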;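 note: B-score of peak minus minimum over baseline fluorescence ratio after K+ and Tl+ stimulus; positive B-score means potentiation of KCNQ2 with more thallium influx and brighter signal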
Target sequence (O88943 whole entry, looked up): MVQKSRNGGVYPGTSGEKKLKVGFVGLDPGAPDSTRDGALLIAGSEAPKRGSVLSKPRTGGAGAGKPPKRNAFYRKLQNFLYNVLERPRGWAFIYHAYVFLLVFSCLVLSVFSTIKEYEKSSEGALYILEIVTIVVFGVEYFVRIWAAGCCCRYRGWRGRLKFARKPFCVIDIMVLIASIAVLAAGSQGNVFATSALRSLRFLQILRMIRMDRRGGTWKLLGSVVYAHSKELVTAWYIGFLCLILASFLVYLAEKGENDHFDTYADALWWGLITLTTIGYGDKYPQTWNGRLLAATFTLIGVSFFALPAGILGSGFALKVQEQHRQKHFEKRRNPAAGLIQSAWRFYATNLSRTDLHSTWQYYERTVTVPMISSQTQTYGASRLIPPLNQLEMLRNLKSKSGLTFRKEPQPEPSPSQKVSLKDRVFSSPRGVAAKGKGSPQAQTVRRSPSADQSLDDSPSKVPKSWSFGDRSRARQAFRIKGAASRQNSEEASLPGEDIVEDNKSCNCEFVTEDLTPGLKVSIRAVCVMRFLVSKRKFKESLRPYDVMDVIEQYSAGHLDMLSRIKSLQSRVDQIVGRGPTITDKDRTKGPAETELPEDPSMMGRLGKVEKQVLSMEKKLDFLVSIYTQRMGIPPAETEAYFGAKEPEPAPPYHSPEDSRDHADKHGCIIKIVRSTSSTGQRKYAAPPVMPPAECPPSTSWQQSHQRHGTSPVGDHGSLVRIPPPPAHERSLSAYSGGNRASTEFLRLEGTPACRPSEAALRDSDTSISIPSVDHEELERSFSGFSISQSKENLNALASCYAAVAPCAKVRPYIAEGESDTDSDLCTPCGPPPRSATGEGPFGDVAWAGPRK
KCNQ2 block = inhibitors of rat KCNQ2 potassium channel; O88943; CHO-K1 KCNQ2, FluxOR thallium flux, 20 min; hits give low values; B-score at 10 µM; actives 1.1% (n = 310,000);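 active = fluorescence ratio B-score at most minus 3 library SDs, with starting brightness B-score within 2 library SDs, cut at about -5.5 in these data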
KCNQ2 inh conf = rat KCNQ2 channel inhibition, confirmatory screen. shares compounds with KCNQ2 block. KCNQ2-expressing cells, thallium flux; hits give low values. activity change, negative = inhibition, % at 10 µM. actives 57% (n = 1,000);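 note: 0% = vehicle wells and values are ratio percent relative to vehicle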
KCNQ1 spec = human KCNQ1 activity in KCNQ2 inhibitor specificity screen; shares compounds with KCNQ2 block; KCNQ1-expressing cells, FluxOR thallium flux fluorescence; hits give low values; activity change, negative = inhibition, % at 10 µM; actives 15% (n = 1,000); AID 493026;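 active = activity change at least 3 SD of negative controls below their mean in both duplicate wells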;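 note: CHO cells stably transfected with KCNQ1 and depolarized by potassium stimulus; peak minus minimum fluorescence over baseline after thallium addition; 0% = vehicle negative control and -100% = blank without thallium stimulus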
CHO parental ctr = KCNQ2 inhibitor counter-screen hit in parental CHO cells; thallium flux counter-screen; hits give low values; AID 493029; activity change, % at 10 µM; actives 14% (n = 1,000); shares compounds with KCNQ2 block;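 note: 0% = vehicle negative controls with stimulus buffer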
KCNQ2 patch conf = blocks rat KCNQ2 current in automated patch clamp; shares compounds with KCNQ2 block; KCNQ2-expressing cells; calls only at 10 µM; actives 49% (n = 550)
Kir21 conf inh = confirmation of mouse Kir2.1 potassium channel inhibitors; shares compounds with KCNQ2 enhance; Kir2.1-expressing cells, FluxOR thallium flux fluorescence; hits give low values; Tl flux remaining, % of negative control (hits give low values), % at 10 µM; actives 41% (n = 2,300);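 active = Primary-screen hit whose thallium flux fell at least 3 control SD below untreated wells in both duplicates, with normal baseline fluorescence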;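 note: 0% = blank wells without stimulus and 100% = stimulated no-compound controls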
HEK293 ctr = counter-screen for Kir2.1 inhibitors: effect in parental HEK293 cells | shares compounds with KCNQ2 enhance | AID 2105 | actives 19% (n = 2,300) | FluxOR thallium flux fluorescence; 0% = unstimulated blank wells | FluxOR signal as % of negative control (100 = no effect), % at 10 µM;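 active = dye signal at least 3 control SD above or below untreated wells in both duplicates, raw fluorescence within 3, either direction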;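 note: percent is based on the flux ratio of peak minus minimum fluorescence over baseline F0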
* = called active by the depositor; ! = not confirmed by another sample. Sampled rows, rich in hits. Any-hit rate of the full collection: about 1.6%. Unless noted, the rule behind the calls is not given here.

`C(=C\c1ccccc1)/CSc1nnc(-c2ccccn2)n1Cc1ccco1` gave KCNQ2 enhance -5.8, KCNQ2 block -5.8*, Kir21 conf inh 60%* and HEK293 ctr inactive.
Screening CC(=O)NC(CC(=O)OCC(=O)Nc1ccc2c(c1)OCO2)c1ccccc1 (centres undefined) returned KCNQ2 enhance 0.06 and KCNQ2 block inactive.
`CC1CCCC(C)N1CCCNC(=O)c1nn(C)c2c1CSc1ccccc1-2` (centres undefined) gave KCNQ2 enhance 0.45 and KCNQ2 block inactive.
Screening c1ccc(-c2nc(-c3nccc4ccccc34)oc2-c2ccccc2)cc1 returned KCNQ2 enhance -8.6, KCNQ2 block -8.6*, KCNQ2 inh conf inactive, KCNQ1 spec inactive and CHO parental ctr inactive.
`Cc1ccc(S[C@@H](CCN2CC[C@H](C)CCC2=O)c2ccccc2)cc1` gave KCNQ2 block inactive.
CC(=O)c1ccc(S(=O)(=O)N2CCCc3ccccc32)cc1 was read as KCNQ2 block inactive.
Screening O=C(Nc1cccc(C(F)(F)F)c1)c1cccnc1N1CCN(CCO)CC1 returned KCNQ2 block inactive.
Screening O=C(CCCN1CCC(C(=O)c2ccc(F)cc2)CC1)c1ccc(F)cc1 returned KCNQ2 block inactive.
Cc1ccccc1OCc1n(CC(=O)OC2CC(C)CCC2C(C)C)c2ccccc2[n+]1C (centres undefined) was read as KCNQ2 enhance -11, KCNQ2 block -11*, KCNQ2 inh conf -40%*!, KCNQ1 spec inactive, CHO parental ctr inactive, KCNQ2 patch conf active, Kir21 conf inh 14%* and HEK293 ctr inactive.
Screening CC(=O)Nc1ccc(S(=O)(=O)NCC(=O)OCC(=O)N2CCN(c3ccccc3)CC2)cc1 returned KCNQ2 enhance 1.6 and KCNQ2 block inactive.
`COc1ccc(CNn2c(-c3cccc(C)c3)nc3ccccc3c2=O)cc1OC` gave KCNQ2 block inactive.
For CN1c2ccccc2C(C)(C)[C@]12C=Cc1cc(O)ccc1O2 the results were KCNQ2 enhance -9.5, KCNQ2 block -9.5*, KCNQ2 inh conf -34%*, KCNQ1 spec inactive, CHO parental ctr inactive, KCNQ2 patch conf inactive, Kir21 conf inh inactive and HEK293 ctr inactive.
O=C(Sc1nnc(-c2ccccc2)o1)N1c2ccccc2Sc2ccccc21 was read as KCNQ2 enhance -6.8, KCNQ2 block -6.8*, KCNQ2 inh conf inactive, KCNQ1 spec inactive and CHO parental ctr inactive.
`N#Cc1ccc(CSCC(=O)NN=C2CCCC2)cc1` gave KCNQ2 block inactive.
CC1(C)CCc2cc(-c3ccnc(=S)[nH]3)ccc2O1 was read as KCNQ2 block inactive.
`O=C(Nc1ccccc1)C1CC2CCC1C2` (centres undefined) gave KCNQ2 enhance 3.5 and KCNQ2 block inactive.
For CCn1cc(CN2CCCC(CNC(=O)COc3ccccc3OC)C2)c(C)n1 (centres undefined) the results were KCNQ2 enhance 0.58 and KCNQ2 block inactive.
COC(=O)c1cn(NC(=O)c2cccc(N(C)C)c2)c(=O)c2ccccc12 was read as KCNQ2 enhance -7.8, KCNQ2 block -7.8*, KCNQ2 inh conf -45%*, KCNQ1 spec -36%*, CHO parental ctr -30%* and KCNQ2 patch conf active.
Screening COCCn1c(N)c(N(Cc2ccccc2)C(=O)C2CCCC2)c(=O)[nH]c1=O returned KCNQ2 enhance 0.13 and KCNQ2 block inactive.
Screening O=C(NCCCn1ccnc1)c1ccc(Br)s1 returned KCNQ2 block inactive.
Screening CCOC(=O)c1ccc(NC(=O)NCc2ccccn2)cc1 returned KCNQ2 enhance 0.67 and KCNQ2 block inactive.
Screening CCOC(=O)c1c(C)nc2c(c1-c1cc(OC)ccc1OC)C(=O)c1ccccc1-2 returned KCNQ2 enhance 0.12 and KCNQ2 block inactive.
CC1CCCC(C)N1/N=C/c1cc(Br)cc(Br)c1O (centres undefined) was read as KCNQ2 block inactive.
For Cc1nn(-c2ccccc2)c(/N=C/c2ccccc2O)c1-c1ccccc1 the results were KCNQ2 enhance -11, KCNQ2 block -11*, KCNQ2 inh conf -43%*, KCNQ1 spec -50%*, CHO parental ctr -43%* and KCNQ2 patch conf inactive.
Screening CCN(CC(=O)NCc1ccc(Cl)cc1)C(=O)CN1C(=O)NC(C)(c2ccccc2)C1=O (centres undefined) returned KCNQ2 block inactive.
`N=C(N)SCc1cn(-c2ccccc2)nc1-c1ccc(Br)cc1` gave KCNQ2 enhance -12, KCNQ2 block -12*, KCNQ2 inh conf inactive, KCNQ1 spec inactive, CHO parental ctr inactive, Kir21 conf inh 13%* and HEK293 ctr 56%*.
Screening Cc1ccc(NC(=O)c2cc(=O)n(Cc3ccccc3)c(=O)[nH]2)cc1C returned KCNQ2 block inactive.
CC(C)COc1ccc(-c2nnc(-c3ccco3)o2)cc1 was read as KCNQ2 enhance 0.09 and KCNQ2 block inactive.
Screening O=C(NC(Cc1ccccc1)c1ccc2c(c1)OCCCO2)c1ccccc1F (centres undefined) returned KCNQ2 block inactive.
CN(C)CC/C=C1/c2cc(F)ccc2Sc2ccc(Cl)cc21 was read as KCNQ2 block inactive, Kir21 conf inh 25%* and HEK293 ctr inactive.
Screening O=C(OCCN=C1NS(=O)(=O)c2ccccc21)c1ccccc1F returned KCNQ2 block inactive.
`COc1cccc(-c2noc(C3CCCN(S(=O)(=O)c4cccc(Cl)c4C)C3)n2)c1` (centres undefined) gave KCNQ2 enhance -6 and KCNQ2 block -6*.
Clc1cccc(NCc2nnc(SCc3ccccc3Cl)o2)c1 was read as KCNQ2 block inactive.
CCOC(=O)c1c(-c2cccs2)csc1NC(=O)CN1CC(C)OC(C)C1 (centres undefined) was read as KCNQ2 enhance -8.1, KCNQ2 block -8.1*, KCNQ2 inh conf -19%*, KCNQ1 spec inactive, CHO parental ctr inactive and KCNQ2 patch conf inactive.
O=C(N/N=C/c1c(Cl)[nH]c2ccccc12)c1ccc2c(c1)OCCO2 was read as KCNQ2 enhance 1.3 and KCNQ2 block inactive.
